Bioassay records from PubChem.
Shh pathway inh: Sonic Hedgehog pathway inhibition; Shh-LIGHT2 Gli-luciferase reporter, 30 h; inhibition, % (concentration not given with the values); 2.1% of 22,000 active;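 active means mean inhibition across valid replicates above about 65%, limit read from the data; inconclusive means mean under the limit, yet half or more replicates past it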;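 further: pathway switched on by Shh-conditioned medium diluted 1 in 25 in low serum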
NOMO-1 viab: STK33 inhibitor candidate reducing NOMO-1 cell viability | 7.5% of 37,000 active | NOMO-1 AML viability, CellTiter-Glo luminescence, 72 h | inhibition, % (test concentration not listed) | AID 2330; in the data active means inhibition above about 80%; inconclusive means no clear call, values can overlap the other calls
PD-1 reversal: reversal of PD-1 mediated T-cell inhibition; primary human CD4 T cells, PD-L1 beads, CellTiter-Glo 96 h; activation, % (concentration not given with the values); 29,000 tested, under 10 active; AID 2316; call rule not given here
Of the large screens only hits and unclear results are named; the others gave an inactive call. Only some compounds are listed: those with a hit (about 7.7% of all), similar ones and a draw of the others.

O=C(CN1C(=O)c2ccccc2C1=O)Nc1ccc(NC(=O)c2ccccc2F)cc1	none (no result: Shh pathway inh)
Cc1ccc2nc(N3CCNCC3)c(-n3nc(C)cc3C)nc2c1	none (no result: Shh pathway inh)
O=C(O)CN(CC(=O)O)S(=O)(=O)c1ccc(Cl)cc1	none (no result: Shh pathway inh, PD-1 reversal)
COc1ccccc1-n1nnnc1SCC(=O)Nc1cc(OC)c(OC)c(OC)c1	none (no result: Shh pathway inh, PD-1 reversal)
CCC(Oc1ccccc1)C(=O)Nc1cc2oc3ccccc3c2cc1OC (configuration not stated)	none (no result: Shh pathway inh)
CCN(CC)CCNc1ncnc(N)c1[N+](=O)[O-]	none (no result: Shh pathway inh, PD-1 reversal)
COc1ccc(CN(C)C[C@@H]2Oc3c(NC(=O)c4ccncc4)cccc3C(=O)N([C@H](C)CO)C[C@H]2C)cc1	none
C[C@@H]1CN([C@@H](C)CO)C(=O)c2cccc(NC(=O)Nc3ccccc3)c2O[C@H]1CN(C)Cc1ccc(C(=O)Nc2ccccc2N)cc1	NOMO-1 viab 125 (no result: Shh pathway inh)
C[C@@H]1CCCCO[C@@H](CN(C)C(=O)Nc2ccc(C(F)(F)F)cc2)[C@@H](C)CN([C@H](C)CO)C(=O)c2cc(NS(=O)(=O)c3ccc(Cl)cc3)ccc2O1	Shh pathway inh 119, NOMO-1 viab inconclusive
CCOC(=O)c1ccc(NC(=O)Cn2c(=O)oc3ccccc32)cc1	none (no result: Shh pathway inh)
C[C@@H]1CN([C@@H](C)CO)C(=O)c2cccc(NC(=O)Nc3cccc4ccccc34)c2O[C@H]1CN(C)C(=O)Nc1ccc(C(F)(F)F)cc1	none
CC1CCc2c(sc3ncnc(NCCc4nc5ccccc5[nH]4)c23)C1 (configuration not stated)	NOMO-1 viab 97 (no result: Shh pathway inh, PD-1 reversal)
C[C@H](CO)N1C[C@H](C)[C@H](CN(C)Cc2ccc(C(=O)Nc3ccccc3N)cc2)Oc2ccc(NC(=O)CCN3CCOCC3)cc2CC1=O	NOMO-1 viab 138 (no result: Shh pathway inh)
C[C@@H]1CCCCO[C@@H](CN(C)Cc2ccc(C(F)(F)F)cc2)[C@@H](C)CN([C@H](C)CO)C(=O)c2cc(NC(=O)NC3CCCCC3)ccc2O1	NOMO-1 viab inconclusive
Cc1cc(=O)[nH]c(SCc2nc3ccccc3[nH]2)n1	none
COC(=O)c1cn(CC(=O)NCC2CCCO2)c2ccccc12 (configuration not stated)	none (no result: Shh pathway inh)
COc1ccccc1-c1c(C(F)(F)F)oc2cc(OCC(=O)OC(C)C)ccc2c1=O	NOMO-1 viab 96 (no result: Shh pathway inh, PD-1 reversal)
C[C@H]1CN([C@@H](C)CO)C(=O)c2cc(NC(=O)Nc3ccc(C(F)(F)F)cc3)ccc2O[C@H]1CN(C)C(=O)Nc1ccc(C(F)(F)F)cc1	NOMO-1 viab 120
C[C@H](CO)N1C[C@H](C)[C@H](CN(C)C(=O)Nc2cccc3ccccc23)Oc2c(NC(=O)Nc3ccccc3)cccc2C1=O	none
C[C@H](CO)N1C[C@H](C)[C@H](CN(C)Cc2ccc(Cl)c(Cl)c2)Oc2ccc(NC(=O)CCC(F)(F)F)cc2CC1=O	none
COc1ccc(C(=O)CSc2ncn(-c3ccccc3)n2)cc1OC	none (no result: Shh pathway inh, PD-1 reversal)
C[C@@H]1CCCCO[C@@H](CN(C)C)[C@@H](C)CN([C@H](C)CO)C(=O)c2cc(NC(=O)Nc3ccc(F)cc3)ccc2O1	none
O=C(NCCO)c1cc[n+](CC(=O)c2cccs2)cc1	none (no result: Shh pathway inh)
Cc1noc(C)c1S(=O)(=O)Nc1ccc2c(c1)C(=O)N([C@@H](C)CO)C[C@@H](C)[C@@H](CN(C)Cc1ccc(Cl)c(Cl)c1)O2	NOMO-1 viab 82
COc1ccc(C(=O)NC(c2ccccc2)c2ccccc2)cc1	none
C[C@@H]1CN([C@H](C)CO)C(=O)c2cc(NS(=O)(=O)c3ccc(Cl)cc3)ccc2O[C@H]1CN(C)Cc1ccccc1	none
O=[N+]([O-])c1ccc(N2CCN(S(=O)(=O)c3ccc(F)cc3)CC2)cc1NCc1cccnc1	none (no result: Shh pathway inh)
C/C=C(/C)C(=O)O[C@@H](C)[C@@](C)(O)C(=O)O[C@H](C)[C@@H](OC(=O)/C(C)=C\C)c1cc(OC)c2c(c1)OCO2	Shh pathway inh 89, NOMO-1 viab 119
CCOC(=O)COc1ccc2c(=O)c(-c3ccccc3OC)c(C(F)(F)F)oc2c1	NOMO-1 viab 93 (no result: Shh pathway inh)
Cc1ccnc(SCC(=O)c2ccc([N+](=O)[O-])cc2)n1	none (no result: Shh pathway inh)
CC(=O)OCC1(C)CC2[C@]3(CO[C@@]24CCC2[C@@]5(C)CC[C@H](O[C@@H]6OC[C@@H](O)[C@H](O)[C@H]6O)[C@@](C)(CO)C5CC[C@@]2(C)[C@]4(C)C[C@H]3O)[C@@H](O)C1 (some centres not stated)	Shh pathway inh 76, NOMO-1 viab 123
Cc1ccnc(NC(c2cc(C)ccc2C)c2ccc3ccc(C)nc3c2O)c1 (configuration not stated)	none (no result: Shh pathway inh)
C[C@@H]1CCCCO[C@@H](CN(C)Cc2ccc(C(F)(F)F)cc2)[C@@H](C)CN([C@H](C)CO)C(=O)c2cc(NS(=O)(=O)c3cccs3)ccc2O1	Shh pathway inh inconclusive, NOMO-1 viab 110
O=C(CN1C(=O)C2C3C=CC(C4CC34)C2C1=O)Nc1ccc(Oc2ccccc2Cl)cc1 (configuration not stated)	none (no result: Shh pathway inh, PD-1 reversal)
C[C@@H]1CN([C@H](C)CO)C(=O)c2cccc(NC(=O)NC3CCCCC3)c2O[C@H]1CN(C)Cc1ccccc1	NOMO-1 viab 115
CNC(=O)[C@H]1O[C@@H](n2cnc3c(NCc4cccc(I)c4)ncnc32)C(O)[C@H]1O (some centres not stated)	none (no result: PD-1 reversal)
C[C@@H]1CCCCO[C@H](CN(C)Cc2ccncc2)[C@@H](C)CN([C@H](C)CO)C(=O)c2cc(NC(=O)Nc3ccc(F)cc3)ccc2O1	none (no result: Shh pathway inh)
C[C@H]1CC2C([C@@H](O)C[C@@]3(C)C2CC[C@]3(O)C(=O)CO)[C@@]2(C)C=CC(=O)C=C12 (some centres not stated)	none (no result: PD-1 reversal)
C[C@@H]1CCCCO[C@@H](CN(C)C(=O)Nc2cccc3ccccc23)[C@@H](C)CN([C@H](C)CO)C(=O)c2cc(NS(=O)(=O)c3ccc(Cl)cc3)ccc2O1	NOMO-1 viab 102 (no result: PD-1 reversal)
C[C@@H]1CCCCO[C@H](CN(C)Cc2ccc(C(F)(F)F)cc2)[C@@H](C)CN([C@H](C)CO)C(=O)c2cc(NS(=O)(=O)c3cccs3)ccc2O1	none (no result: PD-1 reversal)
N#Cc1ccc(NC(=O)Cn2ccc([N+](=O)[O-])n2)cc1	none (no result: Shh pathway inh, PD-1 reversal)
C[C@H]1CC[C@@H]2[C@@H](C(=O)c3c(O)c([C@]4(O)CC[C@@H](O)[C@H]5O[C@H]54)cn(O)c3=O)[C@@H](C)C=C[C@H]2C1	Shh pathway inh 94, NOMO-1 viab 120
C[C@@H]1CN([C@@H](C)CO)C(=O)c2cccc(NC(=O)Nc3ccc(C(F)(F)F)cc3)c2O[C@@H]1CN(C)Cc1ccc(C(=O)Nc2ccccc2N)cc1	NOMO-1 viab 128 (no result: Shh pathway inh)
CS(=O)(=O)N(CC(=O)Nc1ccc(Br)cc1)c1ccc(Cl)c(C(F)(F)F)c1	none (no result: Shh pathway inh)
C[C@@H]1CN([C@@H](C)CO)C(=O)c2cc(NC(=O)Cc3cn(C)c4ccccc34)ccc2O[C@@H]1CN(C)Cc1ccc(Cl)c(Cl)c1	NOMO-1 viab 92 (no result: Shh pathway inh)
C[C@@H]1OC(OC[C@H]2O[C@@H](Oc3cc(O)c4c(=O)cc(-c5ccc(O)c(O)c5)oc4c3)[C@H](O)[C@@H](O)[C@@H]2O)[C@H](O)[C@H](O)[C@H]1O (some centres not stated)	none
C[C@H]1CN([C@@H](C)CO)C(=O)c2cccc(NC(=O)Nc3ccccc3)c2O[C@@H]1CN(C)Cc1ccc(C(=O)Nc2ccccc2N)cc1	NOMO-1 viab 127 (no result: Shh pathway inh)
COc1ccc(NC(=O)N(C)C[C@H]2OCCCC[C@@H](C)Oc3ccc(NS(=O)(=O)c4ccc(F)cc4)cc3C(=O)N([C@H](C)CO)C[C@@H]2C)cc1	none
Cc1nc(SCC(=O)O)c2c3c(sc2n1)CCCC3	none
C[C@@H]1CN([C@H](C)CO)C(=O)c2cc(NS(=O)(=O)c3ccc(Cl)cc3)ccc2O[C@@H]1CN(C)Cc1ccccc1	NOMO-1 viab 87
C[C@H](CO)N1C[C@H](C)[C@@H](CN(C)Cc2ccc(-c3ccccc3)cc2)Oc2c(NC(=O)c3ccncc3)cccc2C1=O	NOMO-1 viab 83
C[C@H]1CN([C@@H](C)CO)C(=O)c2cc(NC(=O)Cc3cn(C)c4ccccc34)ccc2O[C@H]1CN(C)Cc1ccc2c(c1)OCO2	none (no result: Shh pathway inh)
CCC(=O)N1c2ccccc2-c2nnc(SC)nc2OC1c1ccccc1 (configuration not stated)	none
Cc1ccc(C)c(NC(=O)c2ccc(OCC(=O)Nc3cccc(Cl)c3)cc2)c1	none (no result: Shh pathway inh)
CC(C(=O)Nc1ccccc1-c1ccccc1)N(c1ccccc1)S(C)(=O)=O (configuration not stated)	none (no result: Shh pathway inh)
O=c1cc(-c2ccc(O[C@@H]3O[C@H](CO)[C@@H](O)[C@H](O)[C@H]3O)cc2)oc2cc(O)cc(O)c12	none
